# D2 PAM-1 = potentiates the human D2 dopamine receptor allosterically. potentiation, % (no concentration beside the values). DiscoveRx D2 beta-arrestin cells, luminescence, 90 min; 100% = 57 uM dopamine signal. 360,000 tested, 0.23% active. AID 624464; in the data active = potentiation above about 50%
# Target sequence (P14416 whole entry, looked up): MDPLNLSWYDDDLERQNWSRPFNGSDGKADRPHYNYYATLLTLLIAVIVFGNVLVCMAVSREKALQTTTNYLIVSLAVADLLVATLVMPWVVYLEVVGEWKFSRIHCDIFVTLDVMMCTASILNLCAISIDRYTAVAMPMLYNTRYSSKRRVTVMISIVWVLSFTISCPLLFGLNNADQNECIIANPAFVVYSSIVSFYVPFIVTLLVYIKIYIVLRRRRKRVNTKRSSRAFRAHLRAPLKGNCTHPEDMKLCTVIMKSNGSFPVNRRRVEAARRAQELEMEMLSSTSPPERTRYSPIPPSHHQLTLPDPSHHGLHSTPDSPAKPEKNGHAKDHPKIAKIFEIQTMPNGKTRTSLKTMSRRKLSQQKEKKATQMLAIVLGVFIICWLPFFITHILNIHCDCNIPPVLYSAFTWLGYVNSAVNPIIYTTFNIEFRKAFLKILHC
#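 PathHunter D2 cells, attached overnight at 37 deg C, received compound in DMSO plus dopamine at EC20 (50 nM final) for 90 min at 37 deg C. Beta-arrestin recruitment was read as luminescence after 1 h with detection reagent at ambient temperature.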
# D2 ag-1 = agonists of human D2 dopamine receptor; P14416; HEK293 T-REx D2 cells, calcium flux agonist mode; activation, % at 2 µM; 340,000 tested, 0.53% active; AID 485358;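 active = activation over 3 SD above normal in the single-dose calcium agonist read, cut at about 30% in these data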; also: 0% is about no effect
#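 Tetracycline-induced HEK293 T-REx cells with force-coupled D2 receptor, plated overnight at 30 C, loaded with no-wash calcium dye. After a 10 s baseline, compound was pin-added and calcium flux read kinetically for 180 s; calcium rises flagged agonists.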
# D2 PAM-2 = D2 dopamine receptor (human) potentiation; HEK293 T-REx D2, calcium flux, EC20 dopamine potentiation; potentiation, % at 10 µM; 340,000 tested, 0.34% active; AID 485347;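 active = potentiation over 3 SD above the plate norm, cut at about 30% in these data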; also: 0% is about no effect
#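 Calcium flux readout, no-wash dye, 1 read/s. Inducible HEK293 Trex D2 line, overnight 30 C. Compound alone 180 s (agonist flags), then EC20 dopamine, another 180 s to score potentiation.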
# D2 ag-2 = agonists of human D2 dopamine receptor (beta-arrestin); AID 624465; activation, % (no concentration beside the values); DiscoveRx PathHunter D2 beta-arrestin, luminescence, 90 min; 100% = 57 uM dopamine signal; 360,000 tested, 0.084% active; P14416; in the data active = activation above about 40%
#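 Agonist mode: compounds alone added to overnight-plated D2 PathHunter cells for 90 min at 37 C, with 57 uM final dopamine (EC100) defining full response. Beta-arrestin recruitment detected by chemiluminescent reagent, read after 1 h at ambient temperature.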
# D2 antag = antagonizes the human D2 dopamine receptor. P14416. HEK293 TREx D2 cells, calcium flux, dopamine EC80. inhibition, % at 10 µM. 340,000 tested, 2% active. AID 485344; in the data active = inhibition above about 30%; inactive = below that, where a call was filed; also: 0% is about no effect
#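 Tetracycline-induced HEK293 TREx cells expressing D2 receptor forced-coupled to calcium signalling, loaded with no-wash calcium dye. Compounds added and calcium flux read 180 s, then dopamine added at EC80 and read a further 180 s.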
# * hit, by the source's call; u = inconclusive; x = not tested or not shown; ! = not confirmed by another sample. Most compounds without a hit are left out; they make up all but 2.4% or so of the library.
SMILES,D2 PAM-1,D2 ag-1,D2 PAM-2,D2 ag-2,D2 antag
COC(=O)C1CSC2c3ccccc3C(=O)N12 (stereo unspecified),-10,x,x,-4,x
CCCC12CN3CCN(CC(C3)/C1=N\NC(=O)Nc1ccccc1)C2,0,1,1,2,54*
CN(C(=O)CSc1nc(C2CCCC2)nc2c1c(=O)n(C)c(=O)n2C)c1ccccc1,x,-1,7,x,x
O=S(=O)(c1ccccc1)N1CCN(CCOc2ccc(F)cc2)CC1,-14,x,x,-1,x
Cc1cc(C)n(CC(=O)c2ccc(Cl)cc2)n1,2,0,39*,4,12
COc1ccccc1C(CNC(=O)c1ccc(-c2ccccc2Cl)o1)N1CCCC1 (stereo unspecified),-69,1,-20,-2,11
CCCCOc1ccc(C(=O)Nc2cc(-c3cn4cccnc4n3)ccc2OC)cc1,x,x,-8,x,x
CC(C)C(=O)Nc1ccc(N2CCCC2)c(Cl)c1,-12,1,-5,-1,14
O=C(NNC(=O)c1ccccc1Cl)c1cccs1,-21,x,32*,-3,-6
COC(=O)c1cc(C(=O)Nc2ccc(S(=O)(=O)NC(C)(C)C)cc2)cc([N+](=O)[O-])c1,7,2,-2,5,-13
Cc1nc2ccc(S(=O)(=O)N(C)CC(=O)Nc3ccc(Br)c(C)c3)cc2s1,x,1,9,x,x
CCOC(=O)c1c(NC(=O)CC(C)C)sc(C(C)=O)c1C,7,1,37*,-2,7
O=Cc1cc(Cl)ccc1OCCN1CCC(Cc2ccccc2)CC1,-15,1,-19,-2,51*
CSc1ncc(C(=O)Nc2ccc(C)c(Cl)c2)c(-c2ccccc2)n1,x,0,2,x,x
CCCCOc1ccc(S(=O)(=O)Nc2cccc(-c3ccc(N4CCOCC4)nn3)c2)cc1,x,x,11,x,x
O=C(COc1ccc(Cl)cc1)Nc1ccc2c(c1)CCC2,-22,1,-23,-2,39*
Cc1nn(C(C)C(=O)Nc2cccc(F)c2)c(=O)c2c1sc1ccccc12 (stereo unspecified),x,0,x,x,x
O=C(Nc1cc(S(=O)(=O)N2CCOCC2)ccc1N1CCCC1)C1CC1,-2,2,5,-4,54*
CCCCC(=O)NC(=S)Nc1ccccc1C(=O)Nc1ccccc1,-16,-1,-4,-5,4
COc1ccc(Cn2c(C(=O)O)c(CNCCc3cccs3)c3ccc(C)cc32)cc1,x,0,2,x,x
CCOc1ccc(N2CC(C(=O)NCCN3C(=O)S/C(=C\c4ccc(OC)cc4)C3=O)CC2=O)cc1 (stereo unspecified),-18,5,13,-1,2
CCCSC1=C(C#N)C(c2ccc(OC)cc2)C2=C(CC(C)(C)CC2=O)N1 (stereo unspecified),-4,0,-6,-3,42*
CC(NC(=O)CCC(=O)NC(C)c1ccccc1)c1ccccc1 (stereo unspecified),-5,0,-3,-2,-17
c1ccc(-c2nccc(-c3ccc(-n4cnc5ccccc54)cc3)n2)cc1,-10,0,4,-3,-5
CC1(C)C=C(c2ccc(C=O)s2)CC(C)(C)N1C=O,-14,0,10,2,19
SMILES,D2 PAM-1,D2 ag-1,D2 PAM-2,D2 ag-2,D2 antag
Cc1cccc(NC(=S)NC2CC3CCCC(C2)N3Cc2cccs2)c1C (stereo unspecified),-24,0,-22,-1,69*
COc1ccc(N2CCN(Cc3nc(N)nc(Nc4ccc(C)c(Cl)c4)n3)CC2)cc1,-12,2,-4,1,-10
O=C1C(=O)N(Cc2cccnc2)C(c2cccc([N+](=O)[O-])c2)/C1=C(\O)c1ccc2c(c1)OCCO2 (stereo unspecified),-6,1,2,2,2
COc1ccc(-n2nc([N+](=O)[O-])c(=NCCc3ccc(OC)c(OC)c3)n2O)cc1,137*,1,3,u,-1
CC1Cc2ccccc2N1C(=O)COC(=O)c1ccc([N+](=O)[O-])o1 (stereo unspecified),58*,x,x,12,x
COc1cccc(CN(C(=O)c2oc3cc(C)ccc3c2C)C2CCS(=O)(=O)C2)c1 (stereo unspecified),x,x,-4,x,x
O=C1N(CN2CCN(c3cccc(Cl)c3)CC2)c2ccccc2C12OCCCO2,-17,1,-22,-1,33*
CCCCN(C)Cc1c(O)ccc2c(-c3ccccc3)cc(=O)oc12,-43,0,x,-1,64*
O=C(CCNS(=O)(=O)c1ccc(OC(F)(F)F)cc1)NCCc1c[nH]c2ccccc12,7,0,3,7,40*
Cn1c(=O)c2[nH]c(-c3ccccc3)c(O)c2n(C)c1=O,108*,5,9,u,11
COc1ccc(C)cc1S(=O)(=O)Nc1ccc(F)c(Cl)c1,28,0,-1,-3,32*
COc1ccccc1N1CCN(CC(O)COc2ccc3c(c2)CCC3)CC1 (stereo unspecified),-34,23,-20,2,80*
O=C(NC1CCCC1)c1cc(-c2ccc(Cl)cc2Cl)on1,-3,0,-10,0,31*
CCOc1ccc(C2CC(=O)NC(NC(=O)c3cccc(Cl)c3)=N2)cc1 (stereo unspecified),x,-1,0,x,x
C/C(=N\NC(=O)c1ccc(C)cc1C)c1ccc(-n2ccnc2)cc1,3,1,-4,0,4
CN(C)c1nc2n(c(=O)n1)C(C#N)CS2 (stereo unspecified),2,0,6,-1,33*
Cn1c(CN2CCCCC2)nc2cc(NS(=O)(=O)c3ccc(F)cc3)ccc21,-3,0,-19,-6,74*
Cc1cc(CN2CCN(c3cccc(C)c3C)CC2)cs1,x,-1,-26,x,x
COc1ccccc1OCCCCN1CCN(C(c2ccccc2)c2ccccc2)CC1,-14,25,-19,-3,61*
CC(C)Oc1ccc(C2CC(=O)N(c3ccccc3)C2=O)cc1 (stereo unspecified),22,x,x,-1,x
O=C(NC1CCN(Cc2cccc([N+](=O)[O-])c2)CC1)c1ccccc1,-15,-2,-26,4,74*
Cc1sc(NC(=O)CSc2nc(N)n(CC(=O)c3ccccc3)n2)c(C#N)c1C,5,33*,-24,2,-22
O=C(NC1CCCCC1)c1ccc(CS(=O)(=O)Cc2ccccc2F)o1,-4,1,-1,-1,44*
COc1cc(OC)cc(C(=O)N2CCN(C3CCCCC3)CC2)c1,-8,0,5,-2,-3
CN(C)c1ccc(N=Cc2nc(-c3ccccc3)oc2O)cc1,16,x,x,-1,x
COc1ccc(CC2(CO)CCN(C(C)COc3ccccc3)CC2)cc1 (stereo unspecified),25,x,x,49*,x

# Assay outcomes: PubChem BioAssay, National Center for Advancing Translational Sciences (NCATS)
